Several values for one entry are separate records, joined by “and”; a condition that tells them apart may be missing. Identical values can stand only once. This is part of a sample that, as a whole, favours compounds with a hit. Of some 83,000 tested, about 20% had one in any assay.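 Growth was measured after 48 h exposure to one concentration of compound in 96-well plates. Values under 10 count as active.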 Activity calls are given as the source filed them.
Tested on: RXF 393 renal
Assay: NCI-60 one-dose screen, 48 h (100 = growth as untreated, 0 = no growth, -100 = all killed)
Conditions: 10 µM

| SMILES | growth |
| --- | --- |
| Cn1ncc2cc3c(Nc4ccc(Cl)cc4)cccc3nc21 | 90.5% (inactive) |
| O=Nc1ccc(Nc2ccccc2)cc1 | 86.5% (inactive) |
| CCC(C)(c1ccc(O)c(C)c1)c1ccc(O)c(C)c1 | 87.4% (inactive) |
| O=c1[nH]cc(/C=N\Nc2ccccc2)c(=O)[nH]1 | 111% (inactive) |
| CN(C)CCNc1cccc2sc3ccc(O)cc3c(=O)c12 | 60.2% (inactive) |
| CCOC(=O)[C@]1(Br)CC[C@@]1(Br)C(=O)OCC | 111% (inactive) |
| O=C(CNS(=O)(=O)Cc1ccccc1)NNc1ccccc1 | 120% (inactive) |
| COc1cccc(C(c2cc3c(cc2O)OCO3)N2CCOCC2)c1OC (configuration not stated) | 103% (inactive) |
| N#C/C(=C/N1C(=O)/C(=C/c2ccc([N+](=O)[O-])cc2)SC1=S)c1nc2ccccc2s1 | 96.8% (inactive) |
| Nc1nc(N)c2cc(Sc3ccc4ccccc4c3)ccc2n1 | 52.7% (inactive) |
| O=C1c2cccc3cc([N+](=O)[O-])cc(c23)C(=O)N1CCN1CCCC1 | -43% (active) |
| O=S(=O)(c1cc(Cl)ccc1O)c1cc(Cl)ccc1O | 102% (inactive) |
| COc1cc(N)ccc1Nc1c2ccccc2nc2ccccc12 | 95.1% (inactive) |
| CCC(=O)Oc1ccc(/C=N/NC(N)=S)nc1 | 60.5% (inactive) |
| O=[N+]([O-])c1cc(S(=O)(=O)Nc2ccccc2)ccc1Cl | 114% (inactive) |
| Cn1c2nc3ccccc3c-2nc2ccccc21 | 91% (inactive) and 90.7% (inactive) |

Tested on: SF-268 CNS
Assay: as above
Conditions: 10 µM

| SMILES | growth |
| --- | --- |
| Cn1ncc2cc3c(Nc4ccc(Cl)cc4)cccc3nc21 | 85.5% (inactive) |
| O=Nc1ccc(Nc2ccccc2)cc1 | 86% (inactive) |
| CCC(C)(c1ccc(O)c(C)c1)c1ccc(O)c(C)c1 | 89.7% (inactive) |
| O=C1c2ccccc2CCC1(Br)Br | 59.3% (inactive) |
| C=C1N(C)c2ccc(Cl)cc2C1(C)C | 77.4% (inactive) |
| O=c1[nH]cc(/C=N\Nc2ccccc2)c(=O)[nH]1 | 58.5% (inactive) |
| Cc1cc(Cl)ccc1NC(=O)/C(Cl)=C1/Sc2ccccc2NC1=O | 103% (inactive) |
| CN(C)CCNc1cccc2sc3ccc(O)cc3c(=O)c12 | 23.5% (inactive) |
| N#CC(=C1C=CC(=NO)C=C1)c1ccccc1 | -24% (active) |
| CCOC(=O)[C@]1(Br)CC[C@@]1(Br)C(=O)OCC | 108% (inactive) |
| O=C(CNS(=O)(=O)Cc1ccccc1)NNc1ccccc1 | 60.1% (inactive) |
| COc1cccc(C(c2cc3c(cc2O)OCO3)N2CCOCC2)c1OC (configuration not stated) | 95.8% (inactive) |
| N#C/C(=C/N1C(=O)/C(=C/c2ccc([N+](=O)[O-])cc2)SC1=S)c1nc2ccccc2s1 | 95% (inactive) |
| Nc1nc(N)c2cc(Sc3ccc4ccccc4c3)ccc2n1 | 42.1% (inactive) |
| O=C1c2cccc3cc([N+](=O)[O-])cc(c23)C(=O)N1CCN1CCCC1 | 0.438% (active) |
| O=S(=O)(c1cc(Cl)ccc1O)c1cc(Cl)ccc1O | 88.2% (inactive) |
| COc1cc(N)ccc1Nc1c2ccccc2nc2ccccc12 | 10.4% (inactive) |
| O=C1C=CC(=O)N1c1ccc(N2C(=O)C=CC2=O)cc1 | 112% (inactive) |
| CCC(=O)Oc1ccc(/C=N/NC(N)=S)nc1 | 25.4% (inactive) |
| O=[N+]([O-])c1cc(S(=O)(=O)Nc2ccccc2)ccc1Cl | 99.6% (inactive) |
| Cn1c2nc3ccccc3c-2nc2ccccc21 | 97% (inactive) and 97.7% (inactive) |

Tested on: SF-295 CNS
Assay: as above
Conditions: 10 µM

| SMILES | growth |
| --- | --- |
| Cn1ncc2cc3c(Nc4ccc(Cl)cc4)cccc3nc21 | 87.6% (inactive) |
| O=Nc1ccc(Nc2ccccc2)cc1 | 101% (inactive) |
| CCC(C)(c1ccc(O)c(C)c1)c1ccc(O)c(C)c1 | 87.8% (inactive) |
| O=C1c2ccccc2CCC1(Br)Br | 105% (inactive) |
| C=C1N(C)c2ccc(Cl)cc2C1(C)C | 67.1% (inactive) |
| O=c1[nH]cc(/C=N\Nc2ccccc2)c(=O)[nH]1 | 45.5% (inactive) |
| Cc1cc(Cl)ccc1NC(=O)/C(Cl)=C1/Sc2ccccc2NC1=O | 118% (inactive) |
| CN(C)CCNc1cccc2sc3ccc(O)cc3c(=O)c12 | -12.9% (active) |
| N#CC(=C1C=CC(=NO)C=C1)c1ccccc1 | 19.6% (inactive) |
| CCOC(=O)[C@]1(Br)CC[C@@]1(Br)C(=O)OCC | 108% (inactive) |
| O=C(CNS(=O)(=O)Cc1ccccc1)NNc1ccccc1 | 26.2% (inactive) |
| COc1cccc(C(c2cc3c(cc2O)OCO3)N2CCOCC2)c1OC (configuration not stated) | 99.7% (inactive) |
| N#C/C(=C/N1C(=O)/C(=C/c2ccc([N+](=O)[O-])cc2)SC1=S)c1nc2ccccc2s1 | 86.8% (inactive) |
| O=C1c2cccc3cc([N+](=O)[O-])cc(c23)C(=O)N1CCN1CCCC1 | 11% (inactive) |
| O=S(=O)(c1cc(Cl)ccc1O)c1cc(Cl)ccc1O | 85.2% (inactive) |
| COc1cc(N)ccc1Nc1c2ccccc2nc2ccccc12 | 91.5% (inactive) |
| O=C1C=CC(=O)N1c1ccc(N2C(=O)C=CC2=O)cc1 | 109% (inactive) |
| CCC(=O)Oc1ccc(/C=N/NC(N)=S)nc1 | 97.4% (inactive) |
| O=[N+]([O-])c1cc(S(=O)(=O)Nc2ccccc2)ccc1Cl | 97.2% (inactive) |
| Cn1c2nc3ccccc3c-2nc2ccccc21 | 96.8% (inactive) and 107% (inactive) |

— PubChem BioAssay (NCI)
